From PubChem BioAssay (Tox21)
Inconclusive results are not listed. Active and inactive are the calls of the source. Calls come from the whole dose curve.

Legend:
[1] = biological target: Acetylcholinesterase (Homo sapiens) (UniProt P22303); assay: Acetylcholinesterase (AChE) small molecule antagonists: colormetric cell-based qHTS assay (AID 1347395); note: nearly all actives have a fitted effect of over 30% in size
In short: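 Colorimetric readout: DTNB quantifies thiocholine from acetylthiocholine hydrolysed by endogenous AChE of SH-SY5Y cells (2,000/well, plated overnight). Compound pretreatment 30 min, substrate incubation 90 min, both 37 C.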

[2] = biological target: Acetylcholinesterase (Homo sapiens) (UniProt P22303); assay: Acetylcholinesterase (AChE) small molecule antagonists: enzyme-based qHTS assay (AID 1347397); conditions: Potency: AChE enzyme activity inhibition; outcome: AChE enzyme activity inhibition; note: nearly all actives have a fitted effect of over 55% in size
In short: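 Enzyme inhibition was scored from DTNB-detected thiocholine formed by recombinant human AChE acting on acetylthiocholine. The 30 min compound preincubation and 10 min substrate reaction were both run at room temperature, with DMSO as vehicle control.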

[3] = biological target: Acetylcholinesterase (Homo sapiens) (UniProt P22303); assay: Acetylcholinesterase (AChE) small molecule antagonists: fluorescence cell-based qHTS assay (AID 1347398); conditions: Potency: AChE activity; outcome: AChE activity; note: nearly all actives have a fitted effect of over 50% in size
In short: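 Endogenous acetylcholinesterase of SH-SY5Y neuroblastoma cells is measured in situ. After overnight attachment and 30 min compound exposure, cells receive acetylthiocholine and Thiolite Green; fluorescence is read after 40 min at room temperature.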

[4] = biological target: Acetylcholinesterase (Homo sapiens) (UniProt P22303); assay: Acetylcholinesterase (AChE) small molecule antagonists: enzyme-based qHTS assay with human liver microsomes (AID 1347399); conditions: Potency: qHTS inhibition; outcome: qHTS inhibition; note: nearly all actives have a fitted effect of over 60% in size
In short: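 Recombinant human AChE (50 mU/mL in the enzyme mix) and human liver microsomes (0.25 mg/mL final) were preincubated with compound and NADPH (0.25 mg/mL final) for 30 min at 37 C. Acetylthiocholine/DTNB was then added; thiocholine was read colorimetrically after 10 min at room temperature.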
% is set by controls: 0 for no effect and ±100 for the full control effect.

Acetylcholinesterase (Homo sapiens), sequence (P22303 whole entry, looked up): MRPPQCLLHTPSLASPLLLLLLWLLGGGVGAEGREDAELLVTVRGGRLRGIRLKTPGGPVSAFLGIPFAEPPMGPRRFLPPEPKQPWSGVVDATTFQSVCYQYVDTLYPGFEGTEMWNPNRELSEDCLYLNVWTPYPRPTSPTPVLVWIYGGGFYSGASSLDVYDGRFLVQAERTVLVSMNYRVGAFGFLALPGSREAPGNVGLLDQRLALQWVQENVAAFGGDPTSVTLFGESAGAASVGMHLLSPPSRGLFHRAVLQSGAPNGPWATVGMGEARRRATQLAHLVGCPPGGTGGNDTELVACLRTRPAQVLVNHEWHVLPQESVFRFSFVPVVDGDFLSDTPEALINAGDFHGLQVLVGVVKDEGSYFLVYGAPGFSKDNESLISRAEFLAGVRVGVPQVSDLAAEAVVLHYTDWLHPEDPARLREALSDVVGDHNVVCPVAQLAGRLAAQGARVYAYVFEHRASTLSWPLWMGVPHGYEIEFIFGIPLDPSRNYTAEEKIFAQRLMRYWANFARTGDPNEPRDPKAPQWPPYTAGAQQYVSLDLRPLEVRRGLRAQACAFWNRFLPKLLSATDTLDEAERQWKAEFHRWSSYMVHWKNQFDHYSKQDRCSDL

C1C2OC2C2C1C1CC2C2OC12 (stereo not drawn)
inactive: Potency [1] | Potency [2] | Potency [3] | Potency [4]

C=CCCCCCCCCCCC
inactive: activity, negative = inhibition [1] -0.0098% [at 10.5 µM] | activity change, negative = inhibition [2] 0.273% [at 10.5 µM] | activity change, negative = inhibition [3] 5.55% [at 10.5 µM] | activity change, negative = inhibition [4] 0.324% [at 10.5 µM]

OCCCc1cccnc1
inactive: Potency [1] | Potency [2]

O=[Si]=O
inactive: Potency [1] | Potency [2] | Potency [3] | Potency [4]

CC[N+](C)(CC)CCOC(=O)C1c2ccccc2Oc2ccccc21
inactive: Potency [1]

CCOCN(C(=O)CS(=O)(=O)O)c1c(C)cccc1CC
inactive: Potency [1] | Potency [2] | Potency [3]

CC/C=C\CCCCCCCCCCOC(C)=O
inactive: Potency [1] | Potency [2] | Potency [3]

Nc1ccc(C(=O)NCC(=O)O)cc1
inactive: Potency [1] | Potency [2] | Potency [3] | Potency [4]

CC(=O)NO
inactive: Potency [1] | Potency [2] | Potency [3]

CCCCCC(C)OC(=O)COc1ccc(Cl)c2cccnc12 (stereo not drawn)
inactive: Potency [1] | Potency [2] | Potency [3] | Potency [4]

CC(C)=CCC/C(C)=C/C#N
inactive: Potency [1] | Potency [2] | Potency [3]

NNC(=O)CCCCC(=O)NN
inactive: Potency [1] | Potency [2] | Potency [3] | Potency [4]

CCOC(=O)CC
inactive: Potency [1] | Potency [2] | Potency [3]

Nc1ccc(C(=O)OCCCOC(=O)c2ccc(N)cc2)cc1
inactive: Potency [1] | Potency [2] | Potency [3]

O=[N+]([O-])c1ccc2[nH]ncc2c1
inactive: Potency [1] | Potency [2] | Potency [3]

OCc1cc(C(O)CNCCCCCCOCCCCc2ccccc2)ccc1O (stereo not drawn)
inactive: Potency [1] | Potency [2]

C=C(C)C(=O)NCCCN(C)C
inactive: Potency [1] | Potency [2] | Potency [3]
